A selection: hits, their analogues and other compounds. The true share with any hit is near 3%.
TRPM1 prom inh = inhibitors of MITF-dependent TRPM1 promoter reporter, primary screen, cell-based, SK-MEL-5, single point, luciferase; SK-MEL-5 TRPM1 promoter luciferase, 24 h; inhibition, % at 12.5 µM; hit rate 0.83% among 330,000; AID 488899, 2010;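 active = mean inhibition across replicates of 60% or more, whatever share of single replicates reaches that level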
HIF-2a inh = HIF-2a reporter inhibitors, primary screen, luminescence, 786-0 RCC cells | 786-0 RCC cells HIF-2a reporter, luciferase luminescence, overnight | inhibition, % at 18.8 µM | hit rate 0.72% among 360,000 | AID 624352, 2012;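 active = inhibition of the luminescence signal of 40% or more relative to plate controls, in a single-dose primary screen at 18.75 µM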
KKLEB cytotox = cytotoxicity in KKLEB CF airway cells, primary screen, cytotoxicity control for CF NF-kB inhibitor project, cell-based, uHTS, fluorescence assay plates; KKLEB CF airway cells viability, ATPlite luminescence, overnight; active compounds read low; cells stimulated with P. aeruginosa culture filtrate; activity change (cytotoxicity), % at 5 µM; hit rate 0.36% among 360,000;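 active = corrected activity change at or below -50% at 5 µM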
CF NFkB inh = inhibitors of PAF-induced NF-kB signaling, primary screen, cell-based, GFP fluorescence, uHTS. KKLEB NF-kB-GFP reporter, GFP fluorescence overnight. inhibition, % at 5 µM. hit rate 0.86% among 360,000;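 active = at least 50% inhibition at 5 µM, scaled per plate between neutral and stimulator controls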;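 note: PAF is a Pseudomonas aeruginosa culture filtrate used as stimulus; plate controls were PAF-stimulated DMSO wells for no effect and unstimulated DMSO wells for full effect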
Peg3 prom inh = Peg3 promoter-driven luciferase inhibitors, primary screen, cell-based, HeLa, luciferase luminescence | HeLa PEG-Prom luciferase reporter, overnight | AID 588405, 2011 | inhibition, % at 20 µM | hit rate 1.7% among 360,000;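 active = inhibition of at least 50% at 20 µM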
LMP1 NFkB inh = EBV LMP1-driven NF-kappaB luciferase reporter inhibitors, primary screen, cell-based, luminescence, single point; LMP1-induced NF-kappaB luciferase reporter cells; inhibition, % at 12.5 µM; hit rate 0.69% among 350,000; in the data active = inhibition above about 41%;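 note: 0% = neutral control wells and 100% = reference inhibitor control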
* = called active by the depositor.

How did CCCC(=O)NC1=C(N2CC2)C(=O)C(NC(=O)CCC)=C(N2CC2)C1=O do in these assays?
TRPM1 prom inh: 52; HIF-2a inh: -8; KKLEB cytotox: 22; CF NFkB inh: 17; Peg3 prom inh: 2; LMP1 NFkB inh: -4

How did C/C(=C\c1ccc(N(C)C)cc1)[N+](=O)[O-] do in these assays?
TRPM1 prom inh: 80*; HIF-2a inh: 93*; KKLEB cytotox: -33; CF NFkB inh: -5; Peg3 prom inh: 101*; LMP1 NFkB inh: 4

What do the screens show for `CCOC(=O)c1c(N)n(CCCOC(=O)c2ccco2)c2nc3ccccc3nc12`?
TRPM1 prom inh: 89*; HIF-2a inh: -13; KKLEB cytotox: -3; CF NFkB inh: 17; Peg3 prom inh: 6; LMP1 NFkB inh: -1

What do the screens show for `O=C(Nc1cccc(C(F)(F)F)c1)OC1CN2CCC1CC2` (stereo not given)?
TRPM1 prom inh: 12; HIF-2a inh: 12; KKLEB cytotox: -2; CF NFkB inh: -4; Peg3 prom inh: 20; LMP1 NFkB inh: 0

What do the screens show for `CN1C(=O)CCC2(C)C1=CCC1C2CCC2(C)C1CCC2(C)O` (stereo not given)?
TRPM1 prom inh: -3; HIF-2a inh: 14; KKLEB cytotox: -5; CF NFkB inh: -1; Peg3 prom inh: -3; LMP1 NFkB inh: -1

What do the screens show for `Cc1ccc2c(c1)Oc1ccccc1N=C2`?
HIF-2a inh: 2; KKLEB cytotox: -6; CF NFkB inh: -15; Peg3 prom inh: 7; LMP1 NFkB inh: 1

How did CCOC(=O)CC(NC(=O)C(Cc1ccc(N(CCCl)CCCl)cc1)NC(C)=O)C(=O)OCC (stereo not given) do in these assays?
TRPM1 prom inh: 47; HIF-2a inh: -12; KKLEB cytotox: -26; CF NFkB inh: 26; Peg3 prom inh: 38; LMP1 NFkB inh: 55*

What do the screens show for `CC1CC(C)(O)CC(C(O)CC2CC(=O)NC(=O)C2)C1=O` (stereo not given)?
TRPM1 prom inh: 67*; HIF-2a inh: 55*; KKLEB cytotox: 0; CF NFkB inh: 91*; Peg3 prom inh: 96*; LMP1 NFkB inh: 90*

What do the screens show for `COc1ccc(CNCCc2c[nH]c3ccccc23)c(OC)c1OC`?
TRPM1 prom inh: 1; HIF-2a inh: 14; KKLEB cytotox: -17; CF NFkB inh: -2; Peg3 prom inh: 0; LMP1 NFkB inh: 5

Results for O=C1NC(=O)C(=Cc2cn(CCOc3ccc4c(c3)OCO4)c3ccccc23)C(=O)N1 ?
TRPM1 prom inh: -1; HIF-2a inh: 13; KKLEB cytotox: -19; CF NFkB inh: -4; Peg3 prom inh: 64*; LMP1 NFkB inh: 11

What do the screens show for `CCC1CN2CCc3cc(OC)c(OC)cc3C2CC1CC1NCCc2c1[nH]c1ccc(O)cc21` (stereo not given)?
TRPM1 prom inh: 97*; HIF-2a inh: 57*; KKLEB cytotox: -27; CF NFkB inh: 89*; Peg3 prom inh: 99*; LMP1 NFkB inh: 83*

How did O=c1[nH]c2ccccc2n1C1CCN(C(c2nnnn2Cc2ccccc2)C2CC2)CC1 (stereo not given) do in these assays?
HIF-2a inh: -25; KKLEB cytotox: -79*; CF NFkB inh: 86*; Peg3 prom inh: 76*

What do the screens show for `Cc1cc(N(CCCl)CCCl)ccc1/C=N/NC(=O)c1ccco1`?
TRPM1 prom inh: -21; HIF-2a inh: -141; KKLEB cytotox: 0; CF NFkB inh: -5; Peg3 prom inh: -121; LMP1 NFkB inh: 53*

Results for CC(C)(O)C(=O)Nc1ccc([N+](=O)[O-])c(C(F)(F)F)c1 ?
TRPM1 prom inh: 0; HIF-2a inh: 0; KKLEB cytotox: 8; CF NFkB inh: 7; Peg3 prom inh: -8; LMP1 NFkB inh: 3

What do the screens show for `CN1CCN(c2ccc([N+](=O)[O-])c3no[n+]([O-])c23)CC1`?
TRPM1 prom inh: 86*; HIF-2a inh: 61*; KKLEB cytotox: -56*; CF NFkB inh: 59*; Peg3 prom inh: 102*; LMP1 NFkB inh: 76*
